From PubChem
D2 PAM-1: Beta-Arrestin HTS for Positive Allosteric Modulators of the Human D2 Dopamine Receptor: Potentiators. D(2) dopamine receptor (Homo sapiens), P14416. DiscoveRx D2 beta-arrestin cells, luminescence, 90 min; 100% = 57 uM dopamine signal. potentiation, % (no concentration beside the values). actives 0.23% (n = 360,000). AID 624464, 2012; in the data active = potentiation above about 50%; inconclusive = mostly about 30% to 49%
Target sequence (P14416 whole entry, looked up): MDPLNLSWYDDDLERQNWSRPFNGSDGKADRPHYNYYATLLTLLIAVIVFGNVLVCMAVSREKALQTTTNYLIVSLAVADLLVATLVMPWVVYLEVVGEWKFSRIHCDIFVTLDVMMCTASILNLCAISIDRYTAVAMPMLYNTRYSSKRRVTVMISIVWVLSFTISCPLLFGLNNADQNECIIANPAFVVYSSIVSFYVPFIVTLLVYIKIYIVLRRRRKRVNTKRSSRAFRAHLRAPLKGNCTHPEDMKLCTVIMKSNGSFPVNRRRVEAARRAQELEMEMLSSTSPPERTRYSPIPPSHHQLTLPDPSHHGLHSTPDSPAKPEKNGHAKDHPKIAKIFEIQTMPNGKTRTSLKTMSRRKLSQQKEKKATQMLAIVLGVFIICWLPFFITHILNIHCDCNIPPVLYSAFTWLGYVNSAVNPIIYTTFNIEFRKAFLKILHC
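PathHunter beta-arrestin assay in DiscoveRx D2 cells. Compounds were added with an EC20 of dopamine (50 nM final) for 90 min at 37 deg C. Luminescence was read 1 h after detection reagent, with 57 uM dopamine as the EC100 control.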
D2 ag-1: Beta-Arrestin HTS for Positive Allosteric Modulators of the Human D2 Dopamine Receptor: Agonists; D(2) dopamine receptor (Homo sapiens), P14416; DiscoveRx PathHunter D2 beta-arrestin, luminescence, 90 min; 100% = 57 uM dopamine signal; activation, % (no concentration beside the values); actives 0.084% (n = 360,000); AID 624465, 2012; in the data active = activation above about 40%; inconclusive = between about 15% and that limit
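DiscoveRx PathHunter D2 beta-arrestin cells (2,100/well) attached overnight, then compound-stimulated 90 min at 37 C in HBSS/10 mM HEPES/0.1% Tween-20 buffer; beta-galactosidase complementation read by luminescence after 1 h at ambient temperature. Dopamine 57 uM final (EC100) as control.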
D2 PAM-2: HTS Assay for Positive Allosteric Modulators of the Human D2 Dopamine Receptor: Primary Screen for Potentiators | D(2) dopamine receptor (Homo sapiens), P14416 | HEK293 T-REx D2, calcium flux, EC20 dopamine potentiation | potentiation, % at 10 µM | actives 0.34% (n = 340,000) | AID 485347, 2010;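 active = potentiation over 3 SD above the plate norm, cut at about 30% in these data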; note: 0% is about no effect
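Cells plated with tetracycline inducer and held overnight at 30 C; calcium dye loaded 30–90 min at room temperature; baseline taken, compound added and read 180 s; EC20 dopamine then added and read 180 s.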
D2 antag: HTS Assay for Allosteric Antagonists of the Human D2 Dopamine Receptor: Primary Screen for Antagonists; HEK293 TREx D2 cells, calcium flux, dopamine EC80; inhibition, % at 10 µM; actives 2% (n = 340,000); AID 485344, 2010; in the data active = inhibition above about 30%; inactive = below that, where a call was filed; note: 0% is about no effect
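Cells plated overnight at 30 C with tetracycline; no-wash calcium dye, 30–90 min RT; 10 s baseline; compound pinned; 180 s read; EC80 dopamine added; another 180 s read.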
D2 ag-2: HTS Assay for Allosteric Agonists of the Human D2 Dopamine Receptor: Primary Screen for Agonists; D(2) dopamine receptor (Homo sapiens), P14416; HEK293 T-REx D2 cells, calcium flux agonist mode; activation, % at 2 µM; actives 0.53% (n = 340,000);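 active = activation over 3 SD above normal in the single-dose calcium agonist read, cut at about 30% in these data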; note: 0% is about no effect
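Agonism is scored from calcium flux in a force-coupled, inducible HEK293 cell line expressing D2, read kinetically for 180 s after compound addition against dopamine controls.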
The depositor's hits bear a star; ? = inconclusive; nt = no result given. This is a sample that favours compounds with a hit; in the whole collection about 2.4% have one here.

SMILES	D2 PAM-1	D2 ag-1	D2 PAM-2	D2 antag	D2 ag-2
O=C(NN=Cc1ccccc1)NN=Cc1ccccc1	-5.4	-1.6	nt	nt	nt
CSc1cccc(NC(=O)/C=C/c2ccc(Cl)cc2)c1	-9.4	-1.5	-21.1	69.8*	0.6
COCCc1ccc(OC2(C)CCN(Cc3cccc(OCOC)c3)C2)cc1 (stereo not given)	-35.8	-7.1	nt	nt	nt
COc1ccccc1CN1CC(C(=O)N2CCN(c3ccc(F)cc3)CC2)CC1=O (stereo not given)	-11.0	0.3	32.3*	-9.3	-0.8
COc1cccc(-c2cc(C(F)(F)F)n3ncc(C(=O)N4CCc5ccccc5C4)c3n2)c1	-2.9	-5.8	5.0	50.0*	-1.7
O=C(c1cccc(S(=O)(=O)N2CCCCC2)c1)N1CCOCC1	-13.2	-3.4	-0.6	9.8	0.1
CCOc1ccc(/C=C2/C(=O)N(c3ccc(OC)cc3)C(=S)N2CC(=O)OC)cc1OCC	10.2	-4.1	-2.1	17.5	0.8
Cc1ccc(S(=O)(=O)N(C)C)cc1NC(=O)CCCNC(=O)c1ccc(Cl)cc1	-20.3	-2.0	-43.1	40.5*	-0.7
O=C(c1ccc2c3c(cccc13)CC2)C1CCCN(Cc2ccc(OCCO)cc2)C1 (stereo not given)	-4.8	-0.1	-31.9	30.8*	0.3
COc1cccc(S(=O)(=O)N(C)C[C@H]2OCc3cnnn3CCCC(=O)N([C@@H](C)CO)C[C@@H]2C)c1	2.1	-10.4	nt	nt	nt
CCOC(=O)N1C(=O)C2(CCCCC2)N(c2ccccc2Cl)C1=S	-36.0	-2.8	18.1	-15.8	-0.1
CC(C)c1ccc(NC(=O)c2cnc3sc(N4CCCC4)nn3c2=O)cc1	nt	nt	-2.7	nt	-0.7
CCc1nnc(SCC(=O)Nc2ccc(N3CCN(S(C)(=O)=O)CC3)cc2)o1	1.4	3.4	-4.0	nt	nt
OC1CCN(Cc2ccc3ccccc3c2)CC1	-13.9	-1.6	-15.3	45.6*	0.7
NS(=O)(=O)c1ccc(CNC(=O)CCSCCC(=O)NCc2ccc(S(N)(=O)=O)cc2)cc1	-7.4	-2.0	0.2	32.9*	-2.4
Cc1ccc2[nH]c3c(c2c1)CN(C)CC3	-36.3	-3.2	-29.8	31.1*	2.4
O=C(CCc1ccc(Oc2cc([N+](=O)[O-])cc([N+](=O)[O-])c2)cc1)NC1CCCC1	3.5	?	-3.7	5.0	0.2
COc1ccc(S(=O)(=O)N2CCC(C(=O)NCc3ccc(C)cc3)CC2)cc1	-8.2	-4.0	-1.2	34.2*	-0.1
CCOc1ccc(NC(=O)/C(C#N)=C/c2ccc(N3CCCC3)c(C)c2)cc1	6.1	5.8	-3.5	38.4*	32.5*
Cc1ccc(NC(=O)N2CCCC2C(=O)NCC2CCCCC2)cc1 (stereo not given)	-6.4	-0.8	-5.2	35.3*	-0.4
CC1C(=O)N2CCCc3cc(S(=O)(=O)NCCc4ccccc4)cc1c32 (stereo not given)	-2.9	-4.2	42.9*	-0.5	-0.1
CC(=O)Oc1ccc(C(=O)Nc2ccc(S(=O)(=O)NCC3CCCO3)cc2)cc1 (stereo not given)	-8.4	0.2	nt	-10.8	0.3
CSC[C@H]1CN(CCc2ccccc2)C(=O)[C@@H]1CC(=O)Nc1ccc(Br)cc1	nt	1.5	nt	nt	nt
CCOC(=O)CN(C(=O)CSc1nnc2c(n1)[nH]c1ccccc12)c1ccccc1	-37.1	-0.8	-9.4	6.6	-0.4
CC(C)C(=O)NC(C)C(c1cccs1)N1CCN(c2ccccc2)CC1 (stereo not given)	-13.3	0.8	17.3	-10.2	1.2
SMILES	D2 PAM-1	D2 ag-1	D2 PAM-2	D2 antag	D2 ag-2
O=C(CN(CCCN1CCOCC1)C(=O)Cn1nnc(-c2ccc(F)cc2)n1)NC1CCCCC1	-13.9	-3.8	-9.7	1.5	0.8
CC1CCN(CCc2nc3cc(NS(=O)(=O)c4ccc(F)cc4)ccc3n2C)CC1	-40.1	-0.5	nt	35.6*	-1.2
O=S1(=O)C[C@H](N2CCN(CCO)CC2)[C@@H](COCc2ccccc2)N1	-3.4	-2.4	nt	nt	nt
Cc1nc2cc(-c3ccccc3)nn2c(C)c1CCC(=O)N1CCN(c2ccccn2)CC1	nt	nt	-7.4	36.3*	-1.8
COC(=O)C1=C(C)N(C(C)C)C(=O)C1(NC(=O)c1ccc(C(C)(C)C)cc1)C(F)(F)F (stereo not given)	nt	nt	0.7	nt	0.6
Cc1ccccc1NC(=O)c1sc(Cl)nc1-c1ccccc1	7.7	-2.1	-0.8	30.7*	-0.1
CCc1nn2c(-c3ccccc3OC)ccnc2c1-c1ccc(F)cc1	nt	nt	7.7	nt	-0.1
Cn1ncc2c(O/N=C(\N)c3ccc(C(C)(C)C)cc3)ncnc21	85.3*	85.9*	13.2	-1.5	0.3
COc1ccc(N(C(=O)c2snc(C(N)=O)c2N)C(C(=O)NCc2ccccc2)c2ccc(O)cc2)cc1 (stereo not given)	0.9	-0.3	-2.9	0.3	0.1
O=C(CCN1CCc2ccccc2C1)Nc1ccccc1	-35.8	0.2	-24.0	57.3*	-0.2
N/C(Cc1ccc([N+](=O)[O-])cc1)=N\OC(=O)C(c1ccccc1)c1ccccc1	89.4*	12.3	-5.5	12.3	0.0
COc1cccc(OC)c1OCCCNC1CCCC1	-2.5	-4.3	-29.7	47.7*	0.0
O=C(CN1CCN(c2ccccc2O)CC1)NC(c1ccccc1)c1ccccc1	-32.9	-3.0	-24.0	64.1*	-0.9
Cc1ccc(C)c(OCCCNC2CCCC2)c1C	-3.5	-5.6	6.9	-3.3	-1.7
COc1ccc(NC(=O)c2ccco2)cc1NC(=O)COc1ccccc1Cl	nt	nt	-11.6	nt	nt
O=c1oc(-c2ccco2)nc2c1cnn2-c1ccccc1	-7.8	-3.0	-0.6	2.2	0.7
COc1cccc(N2CCN(c3ncnc4c3cnn4-c3ccc(C)cc3C)CC2)c1	25.3	86.7*	-7.8	22.8	-0.2
COc1ccc(C2C(C(=O)NCc3ccco3)CCC(=O)N2c2ccc(OC)cc2)cc1 (stereo not given)	-12.1	-1.1	3.3	38.3*	-0.1
O=C(NCCc1nc2ccccc2n1Cc1ccccc1F)c1ccc(F)cc1	nt	nt	3.3	nt	-1.8
Cc1cccc2cc(CN(CC3CCCO3)C(=O)NC3CCCCC3)c(=O)[nH]c12 (stereo not given)	-10.2	-1.6	-8.7	-3.6	0.7
Cc1cc(C)cc(C(=O)OCC(=O)N2CCCCCC2)c1	-0.6	1.3	-23.4	41.8*	-0.2
CN(CC(=O)N1CC=C(c2ccccc2)CC1)S(=O)(=O)c1ccc2c(c1)c(=O)n(C)c(=O)n2C	-19.0	3.6	4.3	30.8*	-1.0
